# In the supplement of paper PMC10849652:
# Targets with a hit are over-represented here; the source holds about 7,900 in all. About 0.6% of all pairs of compound and target were hits.
# Compound: COC1=CC=C(C=C1)CN2C=CC3=C2C=C(C=C3)C(=O)NO
# Experiment: log2 fold change, soluble protein after heating vs DMSO (PISA); higher = thermal stabilisation; K562 cells, 10 uM, 30 min; active = over 0.2 and 3.5 SD of the protein, either way, in both replicates (recomputed)
# Procedure, shortened: (§1)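 Soluble protein was quantified by TMTpro 16plex LC-MS/MS after channel sums were equalised. It was obtained as the supernatant after 21,000xg for 90 min from pooled aliquots of K562 cells (2×10^6 cells/mL, 10 μM compound, 30 min) heated for 3 min across 48°C-58°C and extracted in PBS with 0.5% NP-40 at 4°C. Thermal stability values are relative to control samples and come from duplicates. They are given as log2 fold changes.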
# Chain of UniProt Q99575 (Q99575 whole entry, looked up): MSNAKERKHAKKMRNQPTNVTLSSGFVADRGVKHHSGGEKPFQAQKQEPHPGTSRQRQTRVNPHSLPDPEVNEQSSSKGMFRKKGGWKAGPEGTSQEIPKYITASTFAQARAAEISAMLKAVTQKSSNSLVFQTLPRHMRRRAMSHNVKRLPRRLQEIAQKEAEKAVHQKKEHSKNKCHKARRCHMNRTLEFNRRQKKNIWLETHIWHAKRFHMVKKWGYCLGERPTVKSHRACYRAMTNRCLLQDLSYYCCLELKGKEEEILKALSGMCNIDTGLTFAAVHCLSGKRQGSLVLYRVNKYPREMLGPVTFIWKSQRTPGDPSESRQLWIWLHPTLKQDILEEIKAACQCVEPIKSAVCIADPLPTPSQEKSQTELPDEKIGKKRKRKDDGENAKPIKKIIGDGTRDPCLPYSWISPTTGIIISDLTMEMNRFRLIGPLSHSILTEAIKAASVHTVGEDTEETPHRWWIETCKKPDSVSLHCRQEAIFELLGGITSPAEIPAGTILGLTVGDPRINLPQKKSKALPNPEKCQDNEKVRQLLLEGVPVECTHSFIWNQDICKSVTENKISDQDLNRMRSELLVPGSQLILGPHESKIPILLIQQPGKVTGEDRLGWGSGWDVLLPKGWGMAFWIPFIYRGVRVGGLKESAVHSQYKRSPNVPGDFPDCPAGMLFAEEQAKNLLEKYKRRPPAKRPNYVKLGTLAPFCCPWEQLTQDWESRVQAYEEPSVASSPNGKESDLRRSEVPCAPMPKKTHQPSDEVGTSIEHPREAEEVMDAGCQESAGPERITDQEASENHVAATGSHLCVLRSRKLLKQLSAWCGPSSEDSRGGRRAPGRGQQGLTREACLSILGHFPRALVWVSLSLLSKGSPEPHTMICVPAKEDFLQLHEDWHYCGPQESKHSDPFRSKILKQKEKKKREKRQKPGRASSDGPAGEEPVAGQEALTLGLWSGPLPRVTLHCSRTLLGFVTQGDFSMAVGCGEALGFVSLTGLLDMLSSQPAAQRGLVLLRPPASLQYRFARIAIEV
# Chain of UniProt Q9Y2Y1 (Q9Y2Y1 whole entry, looked up): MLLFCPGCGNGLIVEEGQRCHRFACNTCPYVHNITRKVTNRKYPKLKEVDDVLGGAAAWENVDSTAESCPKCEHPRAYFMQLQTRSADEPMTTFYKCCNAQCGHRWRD
# Chain of UniProt Q9UMR5 (Q9UMR5 whole entry, looked up): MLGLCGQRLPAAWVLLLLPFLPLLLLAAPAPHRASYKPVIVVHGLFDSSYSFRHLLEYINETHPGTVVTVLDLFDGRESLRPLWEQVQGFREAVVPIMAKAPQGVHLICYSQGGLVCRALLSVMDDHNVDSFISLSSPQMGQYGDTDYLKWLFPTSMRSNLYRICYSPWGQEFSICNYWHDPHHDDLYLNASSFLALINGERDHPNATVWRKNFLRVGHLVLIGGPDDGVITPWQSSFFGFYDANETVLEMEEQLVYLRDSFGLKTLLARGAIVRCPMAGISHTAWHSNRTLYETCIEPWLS
# Chain of UniProt P28070 (P28070 whole entry, looked up): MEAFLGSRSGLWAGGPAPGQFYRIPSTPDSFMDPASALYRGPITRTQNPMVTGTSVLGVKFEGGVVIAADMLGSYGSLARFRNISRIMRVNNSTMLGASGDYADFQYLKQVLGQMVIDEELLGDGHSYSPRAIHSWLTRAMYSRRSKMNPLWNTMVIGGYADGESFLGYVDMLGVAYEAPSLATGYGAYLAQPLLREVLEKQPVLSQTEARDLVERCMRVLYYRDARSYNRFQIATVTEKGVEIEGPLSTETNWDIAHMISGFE
# Chain of UniProt O95613 (O95613 whole entry, looked up): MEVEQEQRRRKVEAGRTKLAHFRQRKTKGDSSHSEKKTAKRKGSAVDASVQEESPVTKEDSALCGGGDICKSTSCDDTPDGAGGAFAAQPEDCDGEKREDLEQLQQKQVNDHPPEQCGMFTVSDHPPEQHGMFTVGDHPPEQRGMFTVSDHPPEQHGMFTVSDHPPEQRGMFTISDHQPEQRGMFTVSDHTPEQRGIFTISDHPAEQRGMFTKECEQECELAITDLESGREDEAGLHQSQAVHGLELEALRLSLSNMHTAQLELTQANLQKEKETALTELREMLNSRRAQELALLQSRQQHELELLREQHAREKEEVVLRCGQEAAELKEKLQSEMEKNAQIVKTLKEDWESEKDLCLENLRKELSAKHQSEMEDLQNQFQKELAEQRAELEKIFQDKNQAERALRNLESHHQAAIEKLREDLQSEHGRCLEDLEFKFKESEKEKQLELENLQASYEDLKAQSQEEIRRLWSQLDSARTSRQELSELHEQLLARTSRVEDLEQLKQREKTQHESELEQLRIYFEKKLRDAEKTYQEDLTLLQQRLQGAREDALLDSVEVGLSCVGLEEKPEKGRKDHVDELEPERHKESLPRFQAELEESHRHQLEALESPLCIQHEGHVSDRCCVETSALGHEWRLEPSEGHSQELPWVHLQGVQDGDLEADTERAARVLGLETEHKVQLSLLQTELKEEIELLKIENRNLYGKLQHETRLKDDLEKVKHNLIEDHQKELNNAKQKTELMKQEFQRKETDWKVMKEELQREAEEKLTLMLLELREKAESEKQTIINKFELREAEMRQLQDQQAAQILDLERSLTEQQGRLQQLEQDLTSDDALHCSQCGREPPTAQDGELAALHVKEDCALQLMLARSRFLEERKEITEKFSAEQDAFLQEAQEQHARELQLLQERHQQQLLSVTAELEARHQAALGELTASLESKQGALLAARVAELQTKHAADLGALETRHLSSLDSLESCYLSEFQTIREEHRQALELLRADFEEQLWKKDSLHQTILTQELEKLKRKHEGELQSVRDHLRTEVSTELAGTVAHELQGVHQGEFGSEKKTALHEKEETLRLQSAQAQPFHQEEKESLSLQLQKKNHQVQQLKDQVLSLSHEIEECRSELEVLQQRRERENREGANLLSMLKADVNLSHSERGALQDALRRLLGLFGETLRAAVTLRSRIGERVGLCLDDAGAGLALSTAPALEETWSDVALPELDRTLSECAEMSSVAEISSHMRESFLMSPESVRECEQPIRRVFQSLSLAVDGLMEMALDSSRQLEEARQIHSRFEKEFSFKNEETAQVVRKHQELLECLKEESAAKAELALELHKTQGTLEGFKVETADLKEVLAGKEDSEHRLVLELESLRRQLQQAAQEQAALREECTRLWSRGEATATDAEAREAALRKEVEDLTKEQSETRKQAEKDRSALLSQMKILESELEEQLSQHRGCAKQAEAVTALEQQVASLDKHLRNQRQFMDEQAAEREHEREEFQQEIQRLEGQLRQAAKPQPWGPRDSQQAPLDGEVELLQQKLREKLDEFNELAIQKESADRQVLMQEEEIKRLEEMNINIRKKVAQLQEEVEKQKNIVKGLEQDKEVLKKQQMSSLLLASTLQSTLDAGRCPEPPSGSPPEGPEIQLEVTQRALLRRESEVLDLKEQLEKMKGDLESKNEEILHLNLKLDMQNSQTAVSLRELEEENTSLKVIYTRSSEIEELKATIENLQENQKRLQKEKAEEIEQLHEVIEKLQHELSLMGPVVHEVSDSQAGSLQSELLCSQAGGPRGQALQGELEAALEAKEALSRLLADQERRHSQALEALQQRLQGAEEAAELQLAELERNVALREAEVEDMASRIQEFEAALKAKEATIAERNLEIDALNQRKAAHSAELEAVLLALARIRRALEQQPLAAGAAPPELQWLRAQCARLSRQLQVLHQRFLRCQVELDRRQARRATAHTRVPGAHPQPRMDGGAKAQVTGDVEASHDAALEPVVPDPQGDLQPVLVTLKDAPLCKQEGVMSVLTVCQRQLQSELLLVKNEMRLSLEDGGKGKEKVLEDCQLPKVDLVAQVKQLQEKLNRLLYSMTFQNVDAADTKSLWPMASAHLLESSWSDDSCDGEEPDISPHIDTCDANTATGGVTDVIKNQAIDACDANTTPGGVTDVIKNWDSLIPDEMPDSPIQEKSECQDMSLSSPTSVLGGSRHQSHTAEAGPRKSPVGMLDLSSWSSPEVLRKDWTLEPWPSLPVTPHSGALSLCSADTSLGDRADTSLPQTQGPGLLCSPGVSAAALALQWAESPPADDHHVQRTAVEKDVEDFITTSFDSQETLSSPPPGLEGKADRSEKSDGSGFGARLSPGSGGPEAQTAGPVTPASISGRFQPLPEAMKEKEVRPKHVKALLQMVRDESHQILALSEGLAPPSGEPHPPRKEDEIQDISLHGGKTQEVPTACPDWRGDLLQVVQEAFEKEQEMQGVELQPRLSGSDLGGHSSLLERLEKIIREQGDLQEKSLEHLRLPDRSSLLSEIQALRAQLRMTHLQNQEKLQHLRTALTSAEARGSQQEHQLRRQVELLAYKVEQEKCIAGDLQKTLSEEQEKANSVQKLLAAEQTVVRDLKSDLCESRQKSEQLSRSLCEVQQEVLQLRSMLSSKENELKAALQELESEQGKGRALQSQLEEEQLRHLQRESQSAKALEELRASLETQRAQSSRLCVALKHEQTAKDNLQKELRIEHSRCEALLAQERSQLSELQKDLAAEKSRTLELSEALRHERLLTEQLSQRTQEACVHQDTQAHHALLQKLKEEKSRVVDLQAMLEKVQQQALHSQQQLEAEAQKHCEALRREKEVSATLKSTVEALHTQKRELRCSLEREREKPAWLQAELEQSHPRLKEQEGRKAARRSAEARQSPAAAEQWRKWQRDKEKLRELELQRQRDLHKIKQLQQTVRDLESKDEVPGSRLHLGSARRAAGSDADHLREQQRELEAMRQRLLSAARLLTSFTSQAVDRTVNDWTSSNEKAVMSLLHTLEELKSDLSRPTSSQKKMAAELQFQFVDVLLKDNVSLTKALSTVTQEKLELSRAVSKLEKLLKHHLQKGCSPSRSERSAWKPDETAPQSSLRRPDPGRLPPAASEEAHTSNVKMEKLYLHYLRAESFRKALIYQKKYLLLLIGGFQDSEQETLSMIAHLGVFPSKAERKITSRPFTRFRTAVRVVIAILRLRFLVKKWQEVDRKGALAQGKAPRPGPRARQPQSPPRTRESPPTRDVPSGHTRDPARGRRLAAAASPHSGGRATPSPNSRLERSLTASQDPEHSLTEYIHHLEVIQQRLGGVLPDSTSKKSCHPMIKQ
row,Target,log2 fold change
1,PDCD6 (UniProt O75340),-0.06 (inactive)
2,PRKAR1B (UniProt P31321),0.1 (inactive)
3,PPP4R3B (UniProt Q5MIZ7),-0.01 (inactive)
4,PUF60 (UniProt Q9UHX1),0.007 (inactive)
5,PISD (UniProt Q9UG56),-0.018 (inactive)
6,PJA2 (UniProt O43164),-0.022 (inactive)
7,PECAM1 (UniProt P16284),0.018 (inactive)
8,PTTG1 (UniProt O95997),0.011 (inactive)
9,PIK3C3 (UniProt Q8NEB9),0.049 (inactive)
10,PARN (UniProt O95453),0.001 (inactive)
11,POMP (UniProt Q9Y244),0.175 (inactive)
12,POLR3K (UniProt Q9Y2Y1),-0.078 (inactive)
13,PPT1 (UniProt P50897),0.021 (inactive)
14,PTDSS1 (UniProt P48651),-0.015 (inactive)
15,PPT2 isoform 3 (UniProt Q9UMR5),0.052 (inactive)
16,PIK3R1 (UniProt P27986),0.01 (inactive)
17,PIR (UniProt O00625),-0.338 (active)
18,PRKCB isoform 2 (UniProt P05771),-0.011 (inactive)
19,POP1 (UniProt Q99575),0.025 (inactive)

row,Target,log2 fold change
1,PLBD1 (UniProt Q6P4A8),-0.076 (inactive)
2,PEX7 (UniProt O00628),0.013 (inactive)
3,PSMC6 (UniProt P62333),-0.059 (inactive)
4,PDCD2L (UniProt Q9BRP1),0.085 (inactive)
5,PRKCA (UniProt P17252),-0.005 (inactive)
6,PPP2R5E (UniProt Q16537),-0.044 (inactive)
7,PRPF38A (UniProt Q8NAV1),-0.113 (inactive)
8,PNPLA8 (UniProt Q9NP80),-0.061 (inactive)
9,PSMB4 (UniProt P28070),-0.033 (inactive)
10,PHKA1 (UniProt P46020),0.046 (inactive)
11,PKN1 isoform 2 (UniProt Q16512),0.001 (inactive)
12,PEX16 isoform 2 (UniProt Q9Y5Y5),0.146 (inactive)
13,PELO (UniProt Q9BRX2),0.001 (inactive)
14,PSMC2 (UniProt P35998),-0.076 (inactive)
15,PCNT (UniProt O95613),-0.228 (inactive)
16,PELP1 (UniProt Q8IZL8),-0.096 (inactive)
17,PI4K2A (UniProt Q9BTU6),0.012 (inactive)
18,POLR3B (UniProt Q9NW08),0.026 (inactive)

# Compound: CON(C)C(=O)N1N=C(c2cc(F)ccc2F)S[C@@]1(CCCN)c1ccccc1 [filanesib]
# Experiment: as above
# Procedure, shortened: as §1
row,Target,log2 fold change
1,PDCD6 (UniProt O75340),-0.124 (inactive)
2,PRKAR1B (UniProt P31321),0.034 (inactive)
3,PPP4R3B (UniProt Q5MIZ7),-0.004 (inactive)
4,PUF60 (UniProt Q9UHX1),0.087 (inactive)
5,PISD (UniProt Q9UG56),-0.012 (inactive)
6,PJA2 (UniProt O43164),0.004 (inactive)
7,PECAM1 (UniProt P16284),0.114 (inactive)
8,PTTG1 (UniProt O95997),0.052 (inactive)
9,PIK3C3 (UniProt Q8NEB9),0.221 (inactive)
10,PARN (UniProt O95453),-0.015 (inactive)
11,POMP (UniProt Q9Y244),0.082 (inactive)
12,POLR3K (UniProt Q9Y2Y1),-0.03 (inactive)
13,PPT1 (UniProt P50897),-0.241 (active)
14,PTDSS1 (UniProt P48651),0.075 (inactive)
15,PPT2 isoform 3 (UniProt Q9UMR5),0.008 (inactive)
16,PIK3R1 (UniProt P27986),-0.041 (inactive)
17,PIR (UniProt O00625),0.015 (inactive)
18,PRKCB isoform 2 (UniProt P05771),-0.022 (inactive)
19,POP1 (UniProt Q99575),-0.023 (inactive)

row,Target,log2 fold change
1,PLBD1 (UniProt Q6P4A8),-0.051 (inactive)
2,PEX7 (UniProt O00628),-0.063 (inactive)
3,PSMC6 (UniProt P62333),0.083 (inactive)
4,PDCD2L (UniProt Q9BRP1),0.014 (inactive)
5,PRKCA (UniProt P17252),-0.066 (inactive)
6,PPP2R5E (UniProt Q16537),-0.056 (inactive)
7,PRPF38A (UniProt Q8NAV1),0.046 (inactive)
8,PNPLA8 (UniProt Q9NP80),0.006 (inactive)
9,PSMB4 (UniProt P28070),0.034 (inactive)
10,PHKA1 (UniProt P46020),0.076 (inactive)
11,PKN1 isoform 2 (UniProt Q16512),0.019 (inactive)
12,PEX16 isoform 2 (UniProt Q9Y5Y5),-0.152 (inactive)
13,PELO (UniProt Q9BRX2),0.128 (inactive)
14,PSMC2 (UniProt P35998),0.049 (inactive)
15,PCNT (UniProt O95613),0.006 (inactive)
16,PELP1 (UniProt Q8IZL8),-0.022 (inactive)
17,PI4K2A (UniProt Q9BTU6),-0.066 (inactive)
18,POLR3B (UniProt Q9NW08),0.065 (inactive)
